In test [1] the test system is Nanoluciferase (engineered Oplophorus gracilirostris luciferase). The test is described as follows: Primary Nanoluciferase (NLuc) qHTS assay for identification of artifact compounds. (AID 1845222).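 Note: NLuc secreted into diluted conditioned medium of S16 cells.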 Summed up: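 qHTS format, against NLuc in S16 cell-conditioned medium. Nano-Glo substrate 1:100 was added after 15 min at room temperature. Luminescence was taken after a further 5 min.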

A short description of test [2]: Quantitative High-Throughput drug screen in 47 multiple myeloma cell lines against the NCATS MIPE library collection: FR4_PLB cell viability assay (AID 1918924; note: nearly all actives have a fitted effect of over 35% in size; note: potency is the fitted concentration of half-maximal effect). Summed up:
(§1)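 Inhibition of cell viability is measured here. Each line was plated at 500 cells per well, treated with MIPE 4.0 drugs, kept 48 hours at 37C, then assayed for ATP content by CellTiter-Glo luminescence.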

The nature of test [3]: Quantitative High-Throughput drug screen in 47 multiple myeloma cell lines against the NCATS MIPE library collection: EJM_DSMZ cell viability assay (AID 1918926; note: nearly all actives have a fitted effect of over 30% in size; note: potency is the fitted concentration of half-maximal effect). The gist of the method: (§2)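 Primary qHTS used for cherry-picking: cells at 500/well, library compounds for 48 h (37C, 5% CO2), luminescent ATP assay.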
A short description of test [4]: Quantitative High-Throughput drug screen in 47 multiple myeloma cell lines against the NCATS MIPE library collection: AMO1_DSMZ cell viability assay (AID 1918927; note: nearly all actives have a fitted effect of over 30% in size; note: potency is the fitted concentration of half-maximal effect). Summed up:
as §2

Test [5] is described as follows: Quantitative High-Throughput drug screen in 47 multiple myeloma cell lines against the NCATS MIPE library collection: ARP1_JJKsccF8 cell viability assay (AID 1918928; note: nearly all actives have a fitted effect of over 40% in size; note: potency is the fitted concentration of half-maximal effect). The gist of the method: (§3)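 Here, 48 h treatment with MIPE 4.0 agents at 37 °C preceded an ATP luminescence read. Plating density was 500 cells per well.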
Test [6] is described as follows: Quantitative High-Throughput drug screen in 47 multiple myeloma cell lines against the NCATS MIPE library collection: ARD_JJKsccE7 cell viability assay (AID 1918929; note: potency is the fitted concentration of half-maximal effect). The gist of the method:
as §2

A short description of test [7]: Quantitative High-Throughput drug screen in 47 multiple myeloma cell lines against the NCATS MIPE library collection: Karpas620_DSMZ cell viability assay (AID 1918959). Note: nearly all actives have a fitted effect of over 30% in size. Note: potency is the fitted concentration of half-maximal effect. The gist of the method: as §1
Test [8] is described as follows: Quantitative High-Throughput drug screen in 47 multiple myeloma cell lines against the NCATS MIPE library collection: KMM1_JCRB cell viability assay (AID 1918960). Note: nearly all actives have a fitted effect of over 30% in size. Note: potency is the fitted concentration of half-maximal effect. The gist of the method: as §3
Test [9] in a line: Quantitative High-Throughput drug screen in 47 multiple myeloma cell lines against the NCATS MIPE library collection: JIM3_ECACC cell viability assay (AID 1918963; note: nearly all actives have a fitted effect of over 35% in size; note: potency is the fitted concentration of half-maximal effect). Summed up: as §1
Test [10] in a line: Quantitative High-Throughput drug screen in 47 multiple myeloma cell lines against the NCATS MIPE library collection: JIM1_ECACC cell viability assay (AID 1918964). Summed up: as §2
Test [11] is described as follows: Quantitative High-Throughput drug screen in 47 multiple myeloma cell lines against the NCATS MIPE library collection: JJN3_DSMZ cell viability assay (AID 1918966; note: nearly all actives have a fitted effect of over 50% in size; note: potency is the fitted concentration of half-maximal effect). The gist of the method:
as §2

Test [12] can be described thus: Quantitative High-Throughput drug screen in 47 multiple myeloma cell lines against the NCATS MIPE library collection: KMS12BM_JCRB cell viability assay (AID 1918971). Note: nearly all actives have a fitted effect of over 35% in size. Note: potency is the fitted concentration of half-maximal effect. The gist of the method:
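Viability readout: CellTiter-Glo luminescence following 5 min room-temperature incubation with reagent. Prior exposure: 48 h, 37C, humidified 5% CO2, 500 cells per well.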

Test [13] in a line: Quantitative High-Throughput drug screen in 47 multiple myeloma cell lines against the NCATS MIPE library collection: Delta47_JCRB cell viability assay (AID 1918925; note: nearly all actives have a fitted effect of over 45% in size; note: potency is the fitted concentration of half-maximal effect). The gist of the method:
as §2

Test [14] in a line: Quantitative High-Throughput drug screen in 47 multiple myeloma cell lines against the NCATS MIPE library collection: KHM11_PLB cell viability assay (AID 1918962). Note: potency is the fitted concentration of half-maximal effect; nearly all actives have a fitted effect of over 35% in size. The gist of the method: as §1
The nature of test [15]: Quantitative High-Throughput drug screen in 47 multiple myeloma cell lines against the NCATS MIPE library collection: INA6_PLB cell viability assay (AID 1918965; note: potency is the fitted concentration of half-maximal effect; nearly all actives have a fitted effect of over 55% in size). The gist of the method:
(§4)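 qHTS of the MIPE 4.0 collection: 500 myeloma cells/well, 48 h drug exposure at 37C in 5% CO2, then CellTiter-Glo for 5 min at room temperature before luminescence reading.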

Test [16] is described as follows: Quantitative High-Throughput drug screen in 47 multiple myeloma cell lines against the NCATS MIPE library collection: H1112_PLB cell viability assay (AID 1918967; note: nearly all actives have a fitted effect of over 30% in size; note: potency is the fitted concentration of half-maximal effect). Summed up:
as §2

The nature of test [17]: Quantitative High-Throughput drug screen in 47 multiple myeloma cell lines against the NCATS MIPE library collection: Karpas25_ECACC cell viability assay (AID 1918968). The gist of the method: as §2
The nature of test [18]: Quantitative High-Throughput drug screen in 47 multiple myeloma cell lines against the NCATS MIPE library collection: Karpas417_ECACC cell viability assay (AID 1918961). Note: potency is the fitted concentration of half-maximal effect. Conditions: Karpas417 myeloma viability, CellTiter-Glo ATP luminescence, 48 h; viability (% of DMSO): at 45.8 µM (top of the series). Summed up:
as §4

Test [19] can be described thus: Primary redox qHTS assay for identification of artifact compounds. (AID 1845223). Summed up:
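Amplex Red (25 uM) and HRP (250 mU/mL) in HBSS, with compounds for 15 min, then 250 uM DTT for 30 min, room temperature, dark. Fluorescence 525/598 nm read; normalized to DMSO and 10 uM DA3003; Hill fit.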
In general terms: Quantitative high-throughput screening tests each substance at several concentrations.

SMILES strings stand for the structures. Values without a mark were called inactive. Records with an inconclusive call do not appear. Activity calls are given as the source filed them. Calls come from the whole dose curve; as a rule, active = well fitted curve in the direction sought with a large enough effect; inconclusive = small, poorly fitted or top-dose-only effect, or another doubt; inactive = no such curve, though single readings can be large; an effect the other way counts as inactive or inconclusive.

`COc1ccc(-c2nc3ccc(C4=NNC(=O)CC4C)cc3[nH]2)cc1` (stereo unspecified): the Potency result in test [1], in [2], in test [3], in test [4], in test [5] and in test [6] was “inactive” in each case. Moreover, the Potency result in test [7], in test [8], in test [9], in [10], in [11] and in test [12] was “inactive” in each case.
In the case of `Cc1cnc(Nc2cccc(CN3CCOCC3)c2)nc1Nc1cccc(S(=O)(=O)NC(C)(C)C)c1`, in [1], the Potency entry was “inactive”. The Potency in test [2] was 14.8 µM (active); in test [13], 4.18 µM (active); in [5] it was 5.26 µM (active); in [7], 4.69 µM (active); in test [14], 13.2 µM (active); in [9] it was 2.96 µM (active). For the same compound, the Potency in test [15] is 0.469 µM (active); in test [11], 5.9 µM (active); in test [16], 13.2 µM (active); in test [12], 5.26 µM (active).
In the case of `O[C@@H](COc1cccc2ncccc12)CN1CCN(C2c3ccccc3[C@@H]3[C@H](c4ccccc42)C3(F)F)CC1` (stereo partly specified), the Potency entry in test [1], in [6], in test [7] and in test [8] was “inactive” each time. Further, the Potency is 23.5 µM (active) in [2]; 16.6 µM (active) in test [13]; 23.5 µM (active) in test [3]; 16.6 µM (active) in test [14]; 13.2 µM (active) in test [9]; 14.8 µM (active) in [11]. In addition, the Potency in [12] was 23.5 µM (active).
For the compound `CC1(COc2ccc3c(c2)ncn3-c2ccc3cccc(N4CCC(N)CC4)c3n2)COC1`, in test [1], the Potency result was “inactive”. The Potency was 1.48 µM (active) in test [2]; 5.9 µM (active) in [6]; 0.0148 µM (active) in test [14]; 0.418 µM (active) in test [11]; 0.0083 µM (active) in [16]; 11.8 µM (active) in [12].
Turning to `CN(C)CCCNC(=O)c1ccc(-c2cc(O)c3ncccc3c2)cc1`, the Potency result in test [1] was “inactive”. Moreover, the Potency is 20.9 µM (active) in test [2]; 20.9 µM (active) in [7]; 20.9 µM (active) in test [8]; 23.5 µM (active) in test [9]; 20.9 µM (active) in test [15]; 20.9 µM (active) in test [11]. Also, the Potency was 18.7 µM (active) in test [17] and 9.35 µM (active) in [12].
Turning to `Cc1cnc(-c2cc(N3CCN(C(=O)CCS(C)(=O)=O)CC3)ncc2Cl)c(C)c1`, the Potency result in [1], in test [2], in [13], in test [5], in test [7] and in [9] was “inactive” each time. Besides, the Potency entry in [11] and in [16] was “inactive” each time. Also, the Potency in [3] is 0.0132 µM (active); in test [15], 18.7 µM (active).
As to `CC(=O)Nc1cccc(-n2c(=O)n(C3CC3)c(=O)c3c(Nc4ccc(I)cc4F)n(C)c(=O)c(C)c32)c1`, the Potency entry in test [1] and in test [5] was “inactive” throughout. Further, the Potency was 0.743 µM (active) in [2]; 0.0372 µM (active) in test [3]; 1.18 µM (active) in test [4]; 0.0296 µM (active) in [7]; 0.0662 µM (active) in test [18]; 0.0059 µM (active) in test [14]. Further, the Potency in [9] was 0.187 µM (active); in test [15], 0.0418 µM (active); in test [16], 0.0469 µM (active); in [17] it was 1.66 µM (active).
Turning to `COc1cc(Nc2nc3ccccc3nc2NS(=O)(=O)c2ccc(NC(=O)c3ccc(C)c(OC)c3)cc2)cc(OC)c1`, the Potency entry in test [1] is “inactive”. Also, the outcome in test [19] was inactive. For the same compound, the Potency in test [9] is 13.2 µM (active); in test [15] it was 16.6 µM (active).

The values above are taken from PubChem BioAssay (NCATS).
